# Bioassay records from PubChem.
# An excerpt weighted towards active compounds, which were near 3.5% of everything screened.
# GPR151 activ = activates the human receptor GPR151 | AID 1508602 | PathHunter beta-arrestin GPR151 cells, luminescence | activation, % at 11.2 µM | 650,000 tested, 1% active | Q8TDV0; in the data active = activation above about 4.9%;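 note: 0% = median of compound wells and 100% = cells with positive control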
# TEAD-YAP inh = TEAD-YAP interaction inhibition; HEK-TIYL cells, TEAD-Gal4/YAP UAS-luciferase luminescence; inhibition, % at 9.12 µM; 640,000 tested, 1.4% active; AID 1259422; in the data active = inhibition above about 32%;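 note: 0% = median of test compound wells and 100% = reference inhibitor wells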
# FBW7 activator = activators of human E3 ligase FBW7. normalized activity (activation), % at 26.1 µM. AlphaScreen FBW7–phospho-cyclin E peptide binding, activator screen. AID 1259310. 650,000 tested, 0.13% active; in the data active = normalized activity above about 1.9%;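 note: purified mutant Fbw7 with reduced substrate affinity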
# MITF inh = human MITF inhibition, primary screen; O75030; AlphaScreen MITF homodimerization, bead proximity signal; inhibition, % at 2.6 µM; 650,000 tested, 0.91% active; AID 1259374; in the data active = inhibition above about 50%;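 note: 0% = vehicle wells with protein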
# Target sequence (O75030 whole entry, looked up): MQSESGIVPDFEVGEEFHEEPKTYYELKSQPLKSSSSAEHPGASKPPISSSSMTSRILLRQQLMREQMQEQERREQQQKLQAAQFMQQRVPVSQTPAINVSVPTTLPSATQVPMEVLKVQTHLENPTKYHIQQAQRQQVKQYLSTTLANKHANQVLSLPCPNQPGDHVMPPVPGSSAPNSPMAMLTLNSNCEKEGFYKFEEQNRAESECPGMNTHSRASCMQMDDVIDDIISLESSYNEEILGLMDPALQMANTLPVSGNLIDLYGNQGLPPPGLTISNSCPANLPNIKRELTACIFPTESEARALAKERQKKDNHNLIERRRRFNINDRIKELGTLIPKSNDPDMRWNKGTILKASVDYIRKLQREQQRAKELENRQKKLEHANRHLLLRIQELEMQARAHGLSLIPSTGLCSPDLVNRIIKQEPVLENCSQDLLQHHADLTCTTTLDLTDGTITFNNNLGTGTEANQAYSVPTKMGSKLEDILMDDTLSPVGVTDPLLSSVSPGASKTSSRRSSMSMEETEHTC
# MITF inh conf = confirmation of human MITF inhibitors; shares compounds with MITF inh; AlphaScreen MITF homodimerization, biotin/His-MITF beads; inhibition, % at 2.6 µM; 4,700 tested, 16% active; AID 1259372;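 active = inhibition above a cutoff derived from the DMSO control wells, cut at about 28% in these data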;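 note: 0% = MITF dimer wells with DMSO only; inhibitors lower the bead chemiluminescence by keeping MITF from dimerizing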
# AS interf ctr = counter-screen: compounds optically interfering with AlphaScreen. shares compounds with MITF inh. AID 1259376. inhibition, % at 2.6 µM. LysRS AlphaScreen counterscreen, signal interference, triplicate. 4,700 tested, 7.6% active;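 active = inhibition above a cutoff derived from the DMSO control wells, cut at about 30% in these data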
# * hit, by the source's call; · = no result given; ! = not confirmed by another sample.
SMILES,GPR151 activ,TEAD-YAP inh,FBW7 activator,MITF inh,MITF inh conf,AS interf ctr
Fc1cccc(CN2CCN(Cc3ccccc3)CC2)c1,-1,8,0,64*,-4,-7
O=c1c2ccccc2nc(/C=C\c2ccc(F)cc2)n1-c1cccc([N+](=O)[O-])c1,1,-14,0,-8,·,·
Cc1noc2ncnc(N3CCN(C)CC3)c12,-1,-4,0,15,·,·
COc1ccccc1CN1CCN(Cc2ccc(C)cc2)CC1,0,8,0,76*,3,8
COc1ccccc1CN1CCN(C(=O)COc2cccc(C)c2)CC1,-1,4,0,80*,-7,-4
O=P(O)(O)C(Cl)(Cl)P(=O)(O)O,1,-7,0,77*!,63*,-7
CCn1c(O)c(C(c2ccccn2)c2c(O)n(CC)c(=S)[nH]c2=O)c(=O)[nH]c1=S,1,5,0,54*,20,56*
COc1cc(OC)c(OC)cc1CN1CCN(C(C)C)CC1,-2,7,0,68*,4,3
O=C1NC(=O)C(=Cc2ccc(Br)o2)C(=O)N1,2,-1,0,63*,·,·
CCOCCCNC(=O)c1c(N)n(Cc2ccco2)c2nc3ccccc3nc12,0,8,0,-15,·,·
Cc1cccc(CN2CCN(Cc3ccccc3Cl)CC2)c1,0,-2,0,51*,10,15
COc1cc2nc(C)n(-c3ccccc3OC)c(=O)c2cc1OC,1,-3,0,-1,·,·
COc1ccc(CCNCc2ccc(OC)cc2)cc1,-1,8,0,21,·,·
Fc1ccc(CNCCc2c[nH]c3ccccc23)cc1,0,11,0,19,·,·
Fc1cccc(CN2CCN(Cc3ccc4c(c3)OCO4)CC2)c1,0,-3,0,56*,-2,3
Cc1c(C=O)cnn1Cc1ccccc1,0,-15,0,9,·,·
CCN(CC(=O)Nc1ccc(Br)cc1)CC(=O)Nc1ccc(C#N)c(Cl)c1,-1,12,0,85*,5,10
CN1CCN(Cc2ccc(Cl)cc2)CC1,-1,-1,0,39,·,·
COc1ccc(CN2CCN(Cc3ccc(Br)cc3)CC2)cc1,0,9,0,85*,-2,14
CCOC(=O)C1C2NC(=S)N(c3ccc(C)cc3)C1(C)Oc1c(OCC)cccc12 (stereo unspecified),0,-17,-1,53*,41*,26
c1ccc(C2=NCCN2P(N2CC2)N2CC2)cc1,1,0,0,9,·,·
COc1ccc(CN2CCN(Cc3ccccc3)CC2)cc1O,1,-1,0,-12,·,·
Cc1ccc(OCC(=O)N2CCN(Cc3ccc(Br)cc3)CC2)cc1,1,4,0,70*,15,19
OCCN1CCN(Cc2cccc(Br)c2)CC1,0,7,0,91*,0,1
Ic1ccc2c(c1)[C@@H]1C=CC[C@@H]1[C@H](c1cccnc1)N2,-1,1,0,4,·,·
SMILES,GPR151 activ,TEAD-YAP inh,FBW7 activator,MITF inh,MITF inh conf,AS interf ctr
COc1cccc(CN2CCN(c3ccc([N+](=O)[O-])cc3)CC2)c1,4,4,0,40,·,·
CC(C)c1ccc(NC(=O)CCc2nc(C3=CCN(C)CC3)no2)cc1,2,-3,1,32,·,·
CN1CCN(Cc2ccccc2O)CC1,2,18,0,1,·,·
CC(C)N1CCN(Cc2ccc(F)cc2)CC1,1,6,0,55*,-3,-1
O=[N+]([O-])c1ccccc1CN1CCN(c2ccc(F)cc2)CC1,0,5,0,54*,-2,-1
C=CCN1C(=O)NC(=O)C(Cc2ccc(C)cc2)C1=O (stereo unspecified),0,1,0,10,·,·
O=[N+]([O-])c1c(Cl)ccc2nonc12,0,1,0,7,·,·
CCCCCCC[n+]1ccc(-c2cc[n+](CCCCCCC)cc2)cc1,0,17,0,-2,·,·
COc1ccc(CN2CCN(C(=O)COc3ccc(Cl)cc3)CC2)cc1,0,5,0,58*,14,17
Cc1ccccc1CN1CCN(Cc2ccccc2[N+](=O)[O-])CC1,0,-7,0,61*,2,-3
Cc1cccc2c(O)c(CC3C(=O)C4CCN3CC4)c(=O)oc12 (stereo unspecified),0,1,0,-8,·,·
CSc1ccc(CN2CCN(Cc3ccc(Cl)cc3)CC2)cc1,2,7,0,80*,11,16
COc1ccccc1CCNCc1cc(OC)c(OC)cc1OC,-2,2,0,28,·,·
CCOc1ccc(CN(CCc2ccc3c(c2)OCO3)Cc2ccc(OC)cc2)cc1,-2,6,0,13,·,·
CN1CCc2[nH]c(=S)c(C#N)c(-c3ccsc3)c2C1,0,5,0,16,·,·
O=c1c2ccccc2nc(/C=C\c2ccc(F)cc2)n1-c1ccc([N+](=O)[O-])cc1,-1,-10,0,-6,·,·
O=[N+]([O-])c1ccccc1CN1CCN(Cc2ccccc2Br)CC1,-1,-1,0,58*,2,2
Cc1c(C(N)=O)c2nc3c(c(-c4ccccc4)c2n1Cc1ccccc1)CCCC3,3,1,0,2,·,·
CCOc1cc(/C=C/[N+](=O)[O-])ccc1O,0,13,0,5,·,·
Clc1ccc(CN2CCN(Cc3ccccc3Cl)CC2)cc1,0,-16,0,78*,-6,-3
CCOC(=O)C1(c2ccccc2)CCN(CC(=O)Nc2ccccn2)CC1,0,-3,0,-5,·,·
CC(=O)OC1CC[C@@]2(C)C(CCC3C2CC[C@]2(C)C(C4=CC(=O)OC4)C(OC(C)=O)CC32O)C1 (stereo partly specified),2,100*,0,-24,·,·
O=C(Cc1ccccc1)N1CCN(Cc2cccnc2)CC1,0,1,0,69*,-1,-3
CCNC1(c2nnnn2-c2cccc(Cl)c2)CCC(C)CC1 (stereo unspecified),0,-8,0,-8,·,·
Cc1nc2ccc(I)cc2c(=O)n1-c1ccc(C(=O)O)cc1,2,-6,0,8,·,·
SMILES,GPR151 activ,TEAD-YAP inh,FBW7 activator,MITF inh,MITF inh conf,AS interf ctr
O=C(COc1ccc(Cl)cc1)N1CCN(Cc2cccc(F)c2)CC1,0,-1,0,68*,-2,2
COc1ccc(/C=C/c2nc3ccc(I)cc3c(=O)n2-c2ccc(C)cc2)cc1,1,-5,0,-1,·,·
Fc1ccc(CN2CCN(Cc3ccc(F)cc3)CC2)cc1,0,4,0,74*,9,-7
O=C1CC(=O)N(c2cccc(F)c2)C(=S)N1,0,0,0,2,·,·
Cc1cc(C)n2nc3c(c(C)cc(C)[n+]3-c3ccccc3)c2n1,1,33*,0,16,·,·
COc1cc(/C=C/[N+](=O)[O-])c(Br)cc1OCc1ccccc1C#N,1,10,0,1,·,·
CN1CC=C(c2noc(CCC(=O)Nc3ccccc3Cl)n2)CC1,-1,-8,1,12,·,·
CC(C)N1CCN(Cc2ccccc2Cl)CC1,1,5,0,73*,-12,-2
COc1ccccc1N1CCN(Cc2ccc(F)cc2)CC1,0,-3,0,9,·,·
O=C(Nc1ccc(Br)cc1C(=O)c1ccccc1)c1cccc(C(F)(F)F)c1,-1,5,1,9,·,·
COc1ccc(CCNCc2cccnc2)cc1OC,-1,-5,0,70*,-13,3
CN1CCCN(C(=O)COc2ccc(C#N)cc2)CC1,-2,0,0,13,·,·
